Bioassay records: PubChem, Sanford-Burnham Center for Chemical Genomics
CD11b adhes inh: inhibitors of CD11b/CD18 adhesion to fibrinogen, primary screen, K562 cells, luminescence; 93,000 tested, 0.54% active; ATPlite luminescence; Mn2+ added to activate the integrin; inhibition, % at 10 µM;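 active means primary inhibition of 50% or more at 10 µM, then 40% or more on retest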
CD11b adhes enh: enhancers of CD11b/CD18 adhesion to fibrinogen, primary screen, K562 cells, luminescence. Integrin beta-2 (Homo sapiens) + Integrin alpha-M (Homo sapiens), P05107+P11215. ATPlite luminescence. activation, % at 10 µM. 93,000 tested, 0.07% active. AID 1499, 2009;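 active means 10 µM primary screen giving 50% or more activity, confirmed by 40% or more on retest at that dose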
CYP2C9 activ: human CYP2C9 activators, primary screen, biochemical, luminescence; recombinant CYP2C9, luciferin-H conversion; active compounds read high; factor 1 = untreated enzyme, 0 = blocked; activation factor at 5 µM; 96,000 tested, 1.4% active; AID 1024, 2008;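 active means activation factor of 2 or more for CYP2C9 at a 5 µM dose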
CYP2C9 inhib: blockers of cytochrome P450 2C9 activity – biochemical, luminescence, ADME assay, primary screen. AID 777, 2007. CYP2C9 Supersomes, luciferin-H conversion. 96,000 tested, 20% active. inhibition, % at 5 µM;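 active means blocking of liver enzyme CYP2C9 beyond about 50% at 5 µM, limit read from the data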
CYP2C19 inhib: blockers of cytochrome P450 2C19 activity – biochemical, luminescence, ADME assay, primary screen; P33261; CYP2C19 Supersomes, luciferin-H EGE luminescence, 30 min; inhibition, % at 5 µM; 96,000 tested, 21% active;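 active means CYP2C19 inhibition above a set limit at 5 µM in the primary screen, cut at about 50% in these data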
Target sequence (P33261 whole entry, looked up): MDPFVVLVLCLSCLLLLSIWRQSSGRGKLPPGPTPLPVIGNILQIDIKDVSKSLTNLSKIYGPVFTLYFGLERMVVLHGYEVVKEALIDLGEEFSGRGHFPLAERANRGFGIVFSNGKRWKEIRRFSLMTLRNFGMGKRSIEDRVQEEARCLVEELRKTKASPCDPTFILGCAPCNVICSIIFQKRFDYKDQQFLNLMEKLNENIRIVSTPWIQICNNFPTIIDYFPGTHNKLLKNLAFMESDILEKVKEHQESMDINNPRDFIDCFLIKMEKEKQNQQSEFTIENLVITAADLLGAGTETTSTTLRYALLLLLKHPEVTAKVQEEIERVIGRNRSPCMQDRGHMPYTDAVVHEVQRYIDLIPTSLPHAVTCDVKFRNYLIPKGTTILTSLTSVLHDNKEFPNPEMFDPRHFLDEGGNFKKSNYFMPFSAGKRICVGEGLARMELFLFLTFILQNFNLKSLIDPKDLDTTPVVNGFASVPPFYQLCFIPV
CYP2C19 act: human CYP2C19 activators, primary screen, biochemical, luminescence. 96,000 tested, under 10 active. activation factor at 5 µM. Cytochrome P450 2C19 (Homo sapiens), P33261. recombinant CYP2C19, luciferin-H EGE luminescence; active compounds read high; 0 = fully inhibited enzyme, 1 = untreated enzyme;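 active means activation factor of at least 2 at 5 µM in the primary screen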
Each line names hits and unclear results; the compound was inactive in the other large screens. Rows were chosen to be rich in hits. Some 28% of all compounds tested hit in one or more screens of this group.

COc1ccc(O)c(/C=N/c2sc(C)c(C)c2C#N)c1	none
CCc1cccc(CC)c1NC(=O)COC(=O)CC1c2ccccc2CCN1S(=O)(=O)c1ccccc1 (configuration not stated)	none (no result: CYP2C9 activ, CYP2C9 inhib, CYP2C19 inhib, CYP2C19 act)
CCOc1cccc(C(=O)NC2CCCCC2)c1	CYP2C19 inhib 68.3
Cc1cc(Cl)ccc1OCC(=O)N1CCCCC1	CYP2C19 inhib 88
CC(NC(=O)c1ccccc1)C(c1cccs1)N1CCOCC1 (configuration not stated)	CYP2C19 inhib 56.6
COc1ccc(CNC(=S)Nc2ccccc2C)cc1	CYP2C19 inhib 98.3
CCCS(=O)(=O)N1CCC(C(=O)N2CCc3ccccc3C2)CC1	none
Oc1ccc(-c2nc3ncccn3c2Nc2ccc3c(c2)OCCO3)cc1	CYP2C9 inhib 69.7
O=C(NCCCN1CCOCC1)c1cccs1	none
O=C(NCCc1csc(-c2cccnc2)n1)c1ccccc1	CYP2C9 inhib 65, CYP2C19 inhib 82
CCCOc1ccc(-c2c(C(=O)N/N=C/c3ccc(OCC)cc3)nnn2-c2nonc2N)cc1	none (no result: CYP2C9 activ, CYP2C9 inhib, CYP2C19 inhib, CYP2C19 act)
O=[N+]([O-])c1ccc(NCCCNS(=O)(=O)c2ccc(Cl)cc2)c(Cl)c1	CYP2C19 inhib 72
COc1ccccc1CNC(=O)c1ccccc1N(C)S(C)(=O)=O	none
Cc1ccc(-c2nc3ncccn3c2Nc2ccc3c(c2)OCCO3)cc1	none
CCNC(=O)CC1SC(=Nc2ccc(C)cc2)N(CC)C1=O (configuration not stated)	CYP2C19 inhib 53
CCOC(=O)Cn1c(=O)oc2cc(S(=O)(=O)N3CCn4c3nc3ccccc34)ccc21	none
Nc1nonc1-n1nnc(C(=O)O)c1-c1cccs1	CYP2C9 inhib 83.8
COc1ccc(C2(CNC(=O)CCC(=O)O)CCCC2)cc1OC	none
CCn1c(SCc2nc3ccccc3[nH]2)nnc1-c1ccncc1	CYP2C19 inhib 92.8
O=C(NCc1cccs1)C1CCCN(S(=O)(=O)c2ccc3c(c2)OCO3)C1 (configuration not stated)	CYP2C9 activ 2.1
Cc1onc(-c2ccccc2)c1C(=O)Nc1cccc2nsnc12	none
O=C(CCl)Nc1cccn2ncnc12	none
Cc1cc(Cl)ccc1NC(=S)NCc1ccccc1	CYP2C19 inhib 76.9
CC1(c2ccc(Cl)cc2Cl)OCC(Cn2ccnc2)O1 (configuration not stated)	CYP2C9 inhib 83, CYP2C19 inhib 99
COCCn1c(SCC(=O)N2CCCC2)nnc1-c1ccoc1C	none
COc1ccc(CCNC(=O)Cn2nnc(-c3cccs3)n2)cc1OC	CYP2C9 inhib 56
Cc1ccc(S(=O)(=O)N2CCN(C(=O)CCC(=O)OCC(=O)Nc3cccc(C#N)c3)CC2)cc1	CYP2C9 inhib 75.0, CYP2C19 inhib 77.7
O=C(CSCc1ccc(Br)cc1)Nc1ccc(S(=O)(=O)N2CCOCC2)cc1	none
COC(=O)C1=C(CN2CCCc3ccccc32)NC(=O)NC1c1ccc(F)cc1 (configuration not stated)	CYP2C19 inhib 72
CCOc1cc(S(=O)(=O)N2CCC(C(N)=O)CC2)ccc1F	none
Cc1ccccc1OCC(=O)NC(=S)Nc1ccc(N2CCOCC2)c(Cl)c1	none (no result: CD11b adhes inh, CD11b adhes enh)
Cc1cccc(OCCn2nc(C(=O)O)c3ccccc3c2=O)c1	CYP2C9 inhib 68, CYP2C19 inhib 72
CC(C)OC(=O)C1C(=O)CC(C)(O)C(C(=O)OC(C)C)C1c1ccc(F)cc1 (configuration not stated)	CYP2C19 inhib 76.6
COc1ccc(Cn2nnnc2C(c2cc(OC)ccc2OC)N2CCC(C(N)=O)CC2)cc1 (configuration not stated)	none
CCOc1ccc(N(CC(=O)Nc2ccc(C)cc2)S(=O)(=O)c2c(C)noc2C)cc1	none
CCOc1ccc(N/C=C/C(=O)c2ccccc2)c([N+](=O)[O-])c1	none (no result: CYP2C9 activ, CYP2C9 inhib, CYP2C19 inhib, CYP2C19 act)
CCOc1ccc(C2CC(c3ccccc3)Nc3nc(N)nn32)cc1 (configuration not stated)	CYP2C9 inhib 51.3
CCn1ncc(C2=NOC(C(=O)Nc3cccc(C(C)=O)c3)C2)c1C (configuration not stated)	none
CC(C)(C)c1ccc(C(=O)NNC(=O)c2ccccc2Br)cc1	none
CCN1C(=O)CC(N2CCN(CC(=O)NC(C)C)CC2)C1=O (configuration not stated)	none (no result: CD11b adhes inh, CD11b adhes enh)
CCOC(=O)c1[nH]c2ccc(OC)cc2c1NC(=S)N1CCN(c2cccc(C)c2C)CC1	none (no result: CYP2C9 activ, CYP2C9 inhib, CYP2C19 inhib, CYP2C19 act)
O=C(Nn1c(=S)[nH]c2ccccc2c1=O)c1ccncc1	CYP2C19 inhib 85.3
O=C(N/N=C/c1ccc([N+](=O)[O-])o1)c1cc(-c2cccc(Br)c2)nc2ccccc12	CYP2C9 inhib 56.2 (no result: CD11b adhes inh, CD11b adhes enh)
Cc1ccc(CN2CCSc3ccc(C(=O)N4CCN(c5ncccn5)CC4)cc32)cc1	CYP2C9 inhib 93, CYP2C19 inhib 97
O=C(NCc1ccc(Cl)cc1)c1ccccc1Oc1ccccc1	CYP2C9 inhib 54
CCOc1ccccc1N1CC(O)=C(c2nc3ccccc3s2)C1=N	CYP2C9 inhib 57.8, CYP2C19 inhib 59.1
COc1ccc(-c2ccc(-c3noc(-c4cccs4)n3)c(OC)n2)cc1	CYP2C9 inhib 59.6
CC(C)Cn1c(N)c(C(=O)CSc2ccc3c(c2)OCCO3)c(=O)n(C)c1=O	none (no result: CD11b adhes inh, CD11b adhes enh)
O=C(OCc1ccccc1)c1ccc2c(c1)-c1ccccc1C2=O	CYP2C9 inhib 55
NC(=O)c1ccc(-n2nnnc2SCc2ccc(F)cc2)cc1	CYP2C19 inhib 75
CCOC(=O)N1CCC(NC(=O)CCc2c(C)nc3nc(C)nn3c2C)CC1	none
O=C(c1cc(-c2ccco2)nn1-c1cccc(Cl)c1)N1CCCCC1	CYP2C9 inhib 86.7, CYP2C19 inhib 63.5
FC(F)(F)c1cnc(Oc2ccccc2-c2nnco2)c(Cl)c1	CYP2C19 inhib 95.3
COc1cc(C(=O)N2CCCN(c3nc4cc(C)ccc4cc3C#N)CC2)cc(OC)c1OC	none
CCCC(c1nnnn1Cc1ccc(OC)cc1)N1CCN(c2ccccc2)CC1 (configuration not stated)	CYP2C9 inhib 82.1
CCCCC(=O)NC(Nc1cc(C)ccn1)(C(=O)OCC)C(F)(F)F (configuration not stated)	CYP2C19 inhib 72 (no result: CD11b adhes inh, CD11b adhes enh)
COc1ccc(OCC(=O)N2CCN(C(=O)c3ccco3)CC2)cc1	none
O=C(CN(c1ccc(F)cc1)S(=O)(=O)c1ccc2c(c1)OCCO2)NCc1ccccn1	CYP2C9 inhib 64, CYP2C19 inhib 95
O=C(NC1CCCCC1)N(Cc1ccc(F)cc1)Cc1nc2ccccc2c(=O)[nH]1	none
CCC(CC)c1nc(NCCC(=O)O)c2ccccc2n1	none
